The list is not random: actives were taken first. Their share in the collection is about 3.9%.
MITF act = activators of MITF-driven TRPM1 promoter reporter, primary screen, cell-based, SK-MEL-5, luciferase, single point | SK-MEL-5 TRPM1-promoter luciferase, 24 h; % of positive control, neutral wells = 0 | activation, % at 12.5 µM | 300,000 tested, 0.75% active;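 active = mean activation of at least 80% with every replicate also reaching 80%; inconclusive = mean reaches 80% but some replicate falls short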
HSF1 inhib = HSF1 inhibitors in luciferase reporter cells, primary screen, cell-based, NIH3T3, luminescence; 300,000 tested, 0.77% active; AID 2098, 2009; NIH3T3-HGL HSE-luciferase, MG132-induced, luminescence 8 h; active compounds read low; activity change, negative = inhibition, % at 7.5 µM (by protocol);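 active = more than half of replicate wells show activity change below -50%, luminescence cut by over half; inconclusive = some wells, but at most half, below -50%; inactive = no replicate well below -50%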;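 note: luciferase reports HSF-1 transcriptional activity via heat shock element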
Wnt act = Wnt/beta-catenin pathway activators, primary screen, cell-based, plate reader, single point; activation, % at 9.35 µM; 300,000 tested, 1.2% active; AID 743398, 2014; Wnt/beta-catenin reporter cell assay, activator; in the data active = activation above about 30%, passing the limit was not always enough; inconclusive = no clear call, values can overlap the other calls
esBAF inh = Bmi1 luciferase reporter increase in mESCs, primary screen, esBAF inhibitor project, mouse ES cells, Bmi1 luciferase knock-in, single point; 24 h; 100% = twice the neutral-well signal; reporter increase, % at 12.5 µM; 350,000 tested, 2% active; AID 602393, 2012; in the data active = activation above about 40%; inconclusive = no clear call, values can overlap the other calls;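 note: a rise in the Bmi1 reporter signal indicates esBAF inhibition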
HSF-1 act = HSF-1 activators, primary screen, NIH3T3-HGL cells, MG132 stress, luminescence, single point; NIH3T3-HGL HSF-1 luciferase reporter, 8 h; 100% = twice DMSO control signal; 300,000 tested, 1.7% active; activation, % at 9 µM;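 active = mean replicate activation of at least 50% with a set share of replicates each reaching 50%; inconclusive = only one of those two conditions met; inactive = mean below 50% and too few replicates reaching it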
Numbers stand for hits; – = inactive; ? = inconclusive; · = no result shown.

SMILES	MITF act	HSF1 inhib	Wnt act	esBAF inh	HSF-1 act
CCn1ccnc1CN(C)C(=O)c1cc(COc2ccccc2SC)on1	?	–	–	59	–
CCCNC(=O)N1CCCC(C(=O)c2cccc(Cl)c2)C1 (centres undefined)	–	-53.7	–	–	–
COc1ccc(C(=O)NCCC2=CCCCC2)cc1OC1CCN(C(C)C)CC1	–	–	–	60.3	–
COc1ccc2c(C(=O)c3ccc(C)cc3)n(Cc3ccc(C(N)=O)cc3)[n+]([O-])c2c1	–	·	?	101	·
COc1ccccc1-c1cnc2c(c1)C(=O)N([C@@H](C)CO)C[C@H](C)[C@H](CN(C)Cc1ccc(C(=O)O)cc1)O2	·	·	·	–	·
COc1ccc2[nH]cc(C(=O)NCCc3ccccc3)c(=O)c2c1	–	–	–	–	–
CN(C)c1ccc(NC(=S)N2CCN(c3ncc(C(F)(F)F)cc3Cl)CC2)cc1	–	–	52	·	–
Cc1cc(C(=O)Nc2ccc(Br)cn2)sc1C	·	·	54	–	·
Cn1cnc(S(=O)(=O)N2CCCCC2c2cc(C(=O)Nc3ccc(F)c(Cl)c3)no2)c1 (centres undefined)	·	·	–	44.7	·
CN(C)c1ccc(C(=O)n2nnc3ccccc32)cc1	–	–	–	–	56
O=C(NCc1ccccc1)c1cc(C2CCCCN2S(=O)(=O)Cc2ccccc2)on1 (centres undefined)	·	·	–	–	·
O=C(O)c1ccc(N/N=C/c2cc3ccccc3nc2Cl)cc1	88	–	–	·	–
C[C@H](CO)N1C[C@H](C)[C@H](CN(C)C(=O)c2ccccc2)Oc2cc(C#CC3CC3)ccc2S1(=O)=O	·	·	·	–	·
CCCNC(=O)C[C@@H]1CC[C@@H]2[C@H](COC[C@H](O)CN2C(=O)Nc2ccc(Cl)c(Cl)c2)O1	·	·	·	–	·
C[C@@H]1CN([C@H](C)CO)C(=O)c2cc(NS(=O)(=O)c3cccs3)ccc2O[C@@H](C)CCCCO[C@@H]1CN(C)CC1CC1	·	·	·	–	·
Cc1c(CC(=O)NC(C)C)c(=O)oc2cc3c(cc12)CCC(C)(C)O3	–	–	–	49	–
O=C(Cc1ccc(F)cc1)Nc1nc(-c2ccc(F)c(F)c2)cs1	·	–	–	–	–
CCOC(=O)Nc1ccc2c(c1)N(C(=O)CCN1CCOCC1)c1ccccc1S2	–	–	–	–	–
COCCN(CCOC)c1nc(-c2ccc(C)cc2)nc2ccccc12	–	–	–	–	193
COc1ccc(-c2coc3cc4oc(=O)c(CC(=O)O)c(C)c4cc23)cc1	·	–	–	–	71
O=C(c1ccccn1)N1CC[C@@H]2[C@H]1c1cc(-c3ccc(F)cc3)ccc1N[C@@H]2CO	·	·	·	47	·
CC(=O)C(Sc1nc(N(C)C)nc(N(C)C)n1)C(=O)Nc1ccccc1 (centres undefined)	–	–	–	–	–
Cc1ccc(OCC(=O)NC(=S)Nc2ccccn2)c(Br)c1	–	-63	–	·	–
CO[C@H]1CN(C)C(=O)c2cc(NC(=O)Nc3ccccc3F)ccc2OC[C@H](C)N(Cc2ccccc2C(=O)O)C[C@H]1C	·	·	·	–	·
COc1ccc(CNC(=O)CCCn2nc(C)c([N+](=O)[O-])c2C)cc1OC	–	–	38	·	–
SMILES	MITF act	HSF1 inhib	Wnt act	esBAF inh	HSF-1 act
CC(C)N(C(=O)CSc1ncnc2sc(-c3ccccc3)cc12)C(C)C	–	–	·	59	–
Cc1ccc(C(=O)c2ccccc2C(=O)OCC(=O)N2CCCC2)cc1	–	·	–	42.9	·
CCOc1ccccc1Nc1ncnc2c1cnn2-c1ccccc1	–	–	–	–	–
Cc1cc(NC(=O)Cc2ccccc2)no1	–	–	·	·	–
COc1ccc(-c2nc3cc(C)ccn3c2NCc2ccc3c(c2)OCO3)cc1	–	–	–	·	54.6
c1ccc(OCCSc2nnnn2-c2ccccc2)cc1	90	–	·	–	69
COc1ccc(/C(N)=N/OC(=O)Cc2cccs2)cc1OC	–	–	–	·	–
CC(C)c1ccc(/C=N/NC(=O)c2ccccc2Cl)cc1	–	–	–	·	–
O=C(C[C@@H]1CC[C@H](NC(=O)Nc2ccc(C(F)(F)F)cc2)[C@@H](CO)O1)NCc1ccccn1	·	·	·	–	·
Cc1cccc(CS(=O)(=O)c2ncc(Cl)c(C(=O)NCc3ccccc3)n2)c1	–	–	–	–	327
CCCn1cnc2c(SCc3ccccc3Cl)nc(N)nc21	–	·	–	48.0	·
C[C@H](CO)N1C[C@H](C)[C@@H](CN(C)C(=O)Nc2ccc3c(c2)OCO3)Oc2ccc(NS(=O)(=O)c3ccc(F)cc3)cc2CC1=O	·	·	·	–	·
C[C@H]1CN([C@@H](C)CO)C(=O)c2cc(-c3ccccc3F)cnc2O[C@@H]1CN(C)Cc1cccc(F)c1	·	·	·	–	·
N=c1c(C(=O)NCC2CCCO2)cc2c(=O)n3ccccc3nc2n1Cc1ccccc1 (centres undefined)	–	–	–	–	–
COc1ccc(S(=O)(=O)Nc2cc(C(C)C)c(O)cc2C)cc1	·	–	–	–	–
COc1ccc(C(=O)Nc2ccc3c(c2)OCCO3)cc1	–	·	·	–	·
COc1cccc(-c2ccc3c(c2)[C@@H]2[C@@H](CCN2C(=O)NC2CCCC2)[C@H](CO)N3C)c1	·	·	·	–	·
O=C(c1ccco1)N1CCN(Cc2ccc(F)cc2Cl)CC1	–	–	–	46	–
C=CCn1cccc(C(=O)Nc2ccc(F)cc2)c1=O	–	–	–	67	–
Cc1ccc(NC(=O)C2COc3ccccc3O2)cc1 (centres undefined)	·	–	–	–	–
CCCc1cc(C(=O)Nc2cc(Br)ccc2O)no1	·	–	–	57	–
Cc1cc(C)n(-c2cc(=O)n(C)c(=O)n2C)n1	–	–	·	–	67
Cc1cc(/C=C2\SC(=S)N(C)C2=O)c(C)n1-c1ccccc1O	–	–	–	–	–
COc1ccc(NC(=O)Nc2ccc3c(c2)C(=O)N([C@@H](C)CO)C[C@H](C)[C@H](CN(C)S(=O)(=O)c2cccs2)OCCCC[C@@H](C)O3)cc1	·	·	·	–	·
Cc1scc(C(=O)NCc2ccco2)c1-c1ccccc1	–	–	·	–	63
SMILES	MITF act	HSF1 inhib	Wnt act	esBAF inh	HSF-1 act
COc1cccc(C(=O)COc2ccc(NC(=O)c3cccs3)cc2)c1	–	–	–	–	–
COC(=O)C[C@@H]1CC[C@H]2[C@H](COc3ccc(NS(=O)(=O)c4cccc(F)c4)cc3C(=O)N2C)O1	·	·	·	–	·
Fc1ccc2cc(CCO[C@H]3CCCCO3)ncc2c1	–	·	32.2	–	·
COc1cc(C(=O)Nc2ccc(NC(=O)C3CC3)nc2)cc(OC)c1OC	–	–	60.6	–	–
COc1ccc(NC(=O)N(C)C[C@H]2Oc3c(NS(=O)(=O)c4ccc(OC)cc4)cccc3C(=O)N([C@H](C)CO)C[C@H]2C)cc1	·	·	·	–	·
COc1ccccc1S(=O)(=O)N[C@@H]1CC[C@@H](CC(=O)NCc2cccc(F)c2)O[C@@H]1CO	·	·	·	–	·
S=C(c1ccc(-c2cccc(Cl)c2)o1)N1CCCCC1	93	–	40	·	73
Cc1ccc(-n2c(O)c(C=NCc3ccccn3)c3ccccc3c2=O)cc1	–	–	61	–	–

Source: PubChem BioAssay
